# Measured values taken from PubChem BioAssay (EPA / NIEHS).
# Active and inactive are the calls of the source. The calls were made as follows: active = hit-call score of the fitted dose curve at least 0.9, where 1 is the maximum; inactive = score below 0.9.
# Tests used:
# [1] = read-out: Tissue Factor, F3 (gene 2152); test: BSK_CASM3C_TissueFactor: BioMAP Diversity Plus: CASM3C Assay for Tissue Factor Biomarker Activity (AID 2283052); details: primary human coronary artery smooth muscle cells; actives raise or lower the signal;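 also: cell surface tissue factor protein level read by ELISA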
# [2] = read-out: Interferon-gamma inducible Protein 10 (IP10), CXCL10 (gene 3627); test: BSK_hDFCGF_IP10: BioMAP Diversity Plus: hDFCGF Assay for Interferon-gamma inducible Protein 10 (IP10) Biomarker Activity (AID 2283053); details: primary human foreskin fibroblasts; actives raise or lower the signal
# Summary of the method: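 Primary foreskin fibroblasts, human; 24 h compound exposure; IP-10 by ELISA; bidirectional fit vs DMSO.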
# [3] = read-out: Urokinase-type plasminogen activator receptor (uPAR), PLAUR (gene 5329); test: BSK_CASM3C_uPAR: BioMAP Diversity Plus: CASM3C Assay for Urokinase-type plasminogen activator receptor (uPAR) Biomarker Activity (AID 2283054); details: primary human coronary artery smooth muscle cells; actives raise or lower the signal;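 also: cell-surface uPAR protein level quantified by ELISA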
# [4] = read-out: Vascular cell adhesion molecule 1 (VCAM1), VCAM1 (gene 7412); test: BSK_CASM3C_VCAM1: BioMAP Diversity Plus: CASM3C Assay for Vascular cell adhesion molecule 1 (VCAM1) Biomarker Activity (AID 2283055); details: primary human coronary artery smooth muscle cells; actives raise or lower the signal;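 also: VCAM-1 protein level quantified by ELISA on the cells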
# [5] = read-out: Collagen III, COL3A1 (gene 1281); test: BSK_hDFCGF_CollagenIII: BioMAP Diversity Plus: hDFCGF Assay for Collagen III Biomarker Activity (AID 2283056); details: primary human foreskin fibroblasts; actives raise or lower the signal
# Summary of the method: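 Human foreskin fibroblast primary cultures sampled 24 h after dosing; Collagen III quantified by ELISA. Signal fitted bidirectionally against DMSO baseline.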
# [6] = read-out: Epidermal growth factor receptor (EGFR), EGFR (gene 1956); test: BSK_hDFCGF_EGFR: BioMAP Diversity Plus: hDFCGF Assay for Epidermal growth factor receptor (EGFR) Biomarker Activity (AID 2283057); details: primary human foreskin fibroblasts; actives raise or lower the signal
# Summary of the method: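 hDFCGF system, primary human foreskin fibroblasts; compound 24 h; EGFR measured by ELISA; DMSO = negative control/baseline; bidirectional fitting.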
# [7] = read-out: Interleukin-8 (IL8), CXCL8 (gene 3576); test: BSK_hDFCGF_IL8: BioMAP Diversity Plus: hDFCGF Assay for Interleukin-8 (IL8) Biomarker Activity (AID 2283058); details: primary human foreskin fibroblasts; actives raise or lower the signal
# Summary of the method: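 Primary human foreskin fibroblasts (hDFCGF system) dosed with chemical; IL-8 measured by ELISA 24 hours later. Bidirectional curve fitting relative to DMSO baseline; cytotoxicity tracked in parallel cultures by SRB total protein staining.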
# [8] = BSK_hDFCGF_Proliferation: Cell Proliferation Assessment in the BioMAP Diversity Plus: hDFCGF Assay (AID 2283059); details: primary human foreskin fibroblasts;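 also: curves fitted for both rise and fall of signal versus DMSO baseline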
# Summary of the method: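 Sub-confluent human foreskin fibroblast cultures receive test chemical […]. Relative cell number is quantified by sulforhodamine B staining (0.1%, after 10% TCA fixation) at 560 nm, with bidirectional fitting referenced to DMSO.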
# [9] = read-out: Macrophage colony-stimulating factor (MCSF), CSF1 (gene 1435); test: BSK_hDFCGF_MCSF: BioMAP Diversity Plus: hDFCGF Assay for Macrophage colony-stimulating factor (MCSF) Biomarker Activity (AID 2283060); details: primary human foreskin fibroblasts; actives raise or lower the signal
# Summary of the method: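 Human foreskin fibroblast primary cultures; M-CSF measured by ELISA 24 hours after chemical dosing. Bidirectional fitting relative to DMSO, with overt cytotoxicity tracked by parallel SRB total-protein staining (0.1% SRB, 10% TCA fixation, 560 nm).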
# [10] = BSK_hDFCGF_SRB: Viability Assessment in the BioMAP Diversity Plus: hDFCGF Assay (AID 2283061); details: primary human foreskin fibroblasts;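 also: cells exposed to compound for 24 h before the read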
# Summary of the method: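 Human foreskin fibroblasts in 96-well plates were treated 24 h. Total protein was measured by 0.1% SRB staining after 10% TCA fixation, read at 560 nm. Data were fitted bidirectionally against DMSO.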
# [11] = read-out: TIMP metallopeptidase inhibitor 1 (TIMP1), TIMP1 (gene 7076); test: BSK_hDFCGF_TIMP1: BioMAP Diversity Plus: hDFCGF Assay for TIMP metallopeptidase inhibitor 1 (TIMP1) Biomarker Activity (AID 2283062); details: primary human foreskin fibroblasts; actives raise or lower the signal
# Summary of the method: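 Human foreskin fibroblast primary cultures dosed for 24 h; secreted/surface TIMP-1 quantified by ELISA. Bidirectional curve fitting against DMSO baseline; cytotoxicity tracked in parallel cultures by SRB total-protein staining.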
# [12] = read-out: Monokine induced gamma interferon (MIG), CXCL9 (gene 4283); test: BSK_hDFCGF_MIG: BioMAP Diversity Plus: hDFCGF Assay for Monokine induced gamma interferon (MIG) Biomarker Activity (AID 2283063); details: primary human foreskin fibroblasts; actives raise or lower the signal
# Summary of the method: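 MIG/CXCL9 measured by ELISA 24 h after dosing primary human skin fibroblasts. Activity fitted in both directions against DMSO controls. Cytotoxicity was checked in parallel cultures by SRB staining read at 560 nm.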
# [13] = read-out: Matrix Metallopeptidase 1 (MMP1), MMP1 (gene 4312); test: BSK_hDFCGF_MMP1: BioMAP Diversity Plus: hDFCGF Assay for Matrix Metallopeptidase 1 (MMP1) Biomarker Activity (AID 2283064); details: primary human foreskin fibroblasts; actives raise or lower the signal
# Summary of the method: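 hDFCGF primary fibroblasts (human foreskin); chemical added; 24 h; MMP1 by ELISA; bidirectional fit vs DMSO.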
# [14] = read-out: Vascular cell adhesion molecule 1 (VCAM1), VCAM1 (gene 7412); test: BSK_hDFCGF_VCAM1: BioMAP Diversity Plus: hDFCGF Assay for Vascular cell adhesion molecule 1 (VCAM1) Biomarker Activity (AID 2283065); details: primary human foreskin fibroblasts; actives raise or lower the signal;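 as to AC50: VCAM-1 protein level quantified by ELISA after 24 h chemical exposure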
# Summary of the method: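 Human foreskin fibroblast primary cells dosed with chemical, VCAM-1 measured by ELISA at 24 h. Bidirectional curve fitting relative to DMSO as negative control/baseline.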
# [15] = read-out: Plasminogen activator inhibitor-1 (PAI1), SERPINE1 (gene 5054); test: BSK_hDFCGF_PAI1: BioMAP Diversity Plus: hDFCGF Assay for Plasminogen activator inhibitor-1 (PAI1) Biomarker Activity (AID 2283066); details: primary human foreskin fibroblasts; actives raise or lower the signal
# Summary of the method: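 Primary dermal fibroblasts (human foreskin), hDFCGF system; compound 24 h; PAI-1 by ELISA; bidirectional fit vs DMSO control.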
# [16] = read-out: Intercellular Adhesion Molecule 1 (ICAM1), ICAM1 (gene 3383); test: BSK_KF3CT_ICAM1: BioMAP Diversity Plus: KF3CT Assay for Intercellular Adhesion Molecule 1 (ICAM1) Biomarker Activity (AID 2283067); details: primary human keratinocytes with fibroblasts; actives raise or lower the signal
# Summary of the method: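 Human keratinocyte–foreskin fibroblast co-culture was treated for 24 h. Cell-surface ICAM-1 was quantified by ELISA, fitted bidirectionally relative to DMSO. Cytotoxicity was checked in parallel cultures by SRB total-protein staining.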
# [17] = read-out: Interferon-gamma inducible Protein 10 (IP10), CXCL10 (gene 3627); test: BSK_KF3CT_IP10: BioMAP Diversity Plus: KF3CT Assay for Interferon-gamma inducible Protein 10 (IP10) Biomarker Activity (AID 2283068); details: primary human keratinocytes with fibroblasts; actives raise or lower the signal
# Summary of the method: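 ELISA read-out of IP-10 after 24 h chemical dosing of human skin primary co-culture (keratinocytes, foreskin fibroblasts). Gain or loss of signal relative to DMSO, bidirectional curve fit.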
# [18] = BSK_KF3CT_SRB: Viability Assessment in the BioMAP Diversity Plus: KF3CT Assay (AID 2283069); details: primary human keratinocytes with fibroblasts;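 also: total protein by sulforhodamine B staining as a cytotoxicity measure; read 24 h after compound addition; fitted for both signal gain and loss against DMSO baseline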
# Summary of the method: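 Keratinocytes co-cultured with foreskin fibroblasts (human primary); chemical added, 24 h; fix 10% TCA, stain 0.1% SRB, A560. Bidirectional fit vs DMSO.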
# [19] = read-out: Interleukin-1 alpha (IL1a), IL1A (gene 3552); test: BSK_KF3CT_IL1a: BioMAP Diversity Plus: KF3CT Assay for Interleukin-1 alpha (IL1a) Biomarker Activity (AID 2283070); details: primary human keratinocytes with fibroblasts; actives raise or lower the signal
# Summary of the method: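 Chemicals were dosed onto co-cultured human keratinocytes and foreskin fibroblasts, IL-1a was quantified by ELISA at 24 h, and activity was fitted in both directions relative to DMSO controls.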
# [20] = read-out: TIMP metallopeptidase inhibitor 2 (TIMP2), TIMP2 (gene 7077); test: BSK_KF3CT_TIMP2: BioMAP Diversity Plus: KF3CT Assay for TIMP metallopeptidase inhibitor 2 (TIMP2) Biomarker Activity (AID 2283071); details: primary human keratinocytes with fibroblasts; actives raise or lower the signal
# Summary of the method: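 Cells: human keratinocytes co-cultured with foreskin fibroblasts. Treat with chemical, 24 h. Measure TIMP-2 by ELISA; fit curves bidirectionally vs DMSO baseline.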
smiles,measurement,setting,value
Cc1cc(CCN2CCN(c3nsc4ccccc34)CC2)cc2c1NC(=O)CC2(C)C,AC50,[1],29.6 µM (active)
same,AC50,[2],11.5 µM (active)
same,AC50,[3],31.1 µM (active)
same,AC50,[4],29.4 µM (active)
same,AC50,[5],9.12 µM (active)
same,outcome,[6],inactive
same,AC50,[7],11.3 µM (active)
same,AC50,[8],7.83 µM (active)
same,AC50,[9],10.8 µM (active)
same,AC50,[10],13.4 µM (active)
same,AC50,[11],9.33 µM (active)
same,AC50,[12],10.9 µM (active)
same,AC50,[13],8.43 µM (active)
same,AC50,[14],5.57 µM (active)
same,AC50,[15],14.6 µM (active)
same,AC50,[16],29.6 µM (active)
same,AC50,[17],33.4 µM (active)
same,AC50,[18],11.7 µM (active)
same,AC50,[19],26.6 µM (active)
same,AC50,[20],20 µM (active)
CCCCC(CC)COC(=O)CCCCC(=O)OCC(CC)CCCC (stereo not given),outcome,[1],inactive
same,outcome,[2],inactive
same,outcome,[3],inactive
same,outcome,[4],inactive
same,outcome,[5],inactive
same,outcome,[6],inactive
same,outcome,[7],inactive
same,outcome,[8],inactive
same,outcome,[9],inactive
same,outcome,[10],inactive
same,outcome,[11],inactive
same,outcome,[12],inactive
same,outcome,[13],inactive
same,outcome,[14],inactive
same,outcome,[15],inactive
same,outcome,[16],inactive
same,outcome,[17],inactive
same,outcome,[18],inactive
same,outcome,[19],inactive
same,outcome,[20],inactive
COc1ccc([N+](=O)[O-])cc1N,outcome,[1],inactive
same,outcome,[2],inactive
same,outcome,[3],inactive
same,outcome,[4],inactive
same,outcome,[5],inactive
same,outcome,[6],inactive
same,outcome,[7],inactive
same,outcome,[8],inactive
same,outcome,[9],inactive
same,outcome,[10],inactive
same,outcome,[11],inactive
same,outcome,[12],inactive
same,outcome,[13],inactive
same,outcome,[14],inactive
same,outcome,[15],inactive
same,outcome,[16],inactive
same,outcome,[17],inactive
same,outcome,[18],inactive
same,outcome,[19],inactive
same,outcome,[20],inactive
CCCOc1sc(C(=O)N2CCC(c3cc(CN)ccc3F)CC2)c(C)c1Br,AC50,[1],10.8 µM (active)
same,AC50,[2],10.4 µM (active)
same,AC50,[3],8.94 µM (active)
same,AC50,[4],18.6 µM (active)
same,AC50,[5],7.98 µM (active)
same,AC50,[6],5.12 µM (active)
same,AC50,[7],7.73 µM (active)
same,AC50,[8],3.1 µM (active)
same,AC50,[9],6.92 µM (active)
same,AC50,[10],6.53 µM (active)
same,AC50,[11],10.6 µM (active)
same,AC50,[12],9.21 µM (active)
same,AC50,[13],10.3 µM (active)
same,AC50,[14],9.91 µM (active)
same,AC50,[15],6.22 µM (active)
same,AC50,[16],10.6 µM (active)
same,AC50,[17],7.07 µM (active)
same,AC50,[18],5.28 µM (active)
same,AC50,[19],10.6 µM (active)
same,AC50,[20],9.6 µM (active)
N#C[C@@H]1CC(F)(F)CN1C(=O)CNC1CC2CCC(C1)N2c1ncccn1 (stereo not given in full),outcome,[1],inactive
same,outcome,[2],inactive
same,outcome,[3],inactive
same,outcome,[4],inactive
same,outcome,[5],inactive
same,outcome,[6],inactive
same,outcome,[7],inactive
same,outcome,[8],inactive
same,outcome,[9],inactive
same,outcome,[10],inactive
same,outcome,[11],inactive
same,outcome,[12],inactive
same,outcome,[13],inactive
same,outcome,[14],inactive
same,outcome,[15],inactive
same,outcome,[16],inactive
same,outcome,[17],inactive
same,outcome,[18],inactive
same,outcome,[19],inactive
same,outcome,[20],inactive
CC(C)(C)CC(C)(C)c1ccc(O)c(-n2nc3ccccc3n2)c1,outcome,[1],inactive
same,AC50,[2],14.6 µM (active)
same,outcome,[3],inactive
same,outcome,[4],inactive
same,outcome,[5],inactive
same,AC50,[6],14.2 µM (active)
same,outcome,[7],inactive
same,AC50,[8],6.71 µM (active)
same,AC50,[9],5.47 µM (active)
same,AC50,[10],9.39 µM (active)
same,outcome,[11],inactive
same,AC50,[12],7.74 µM (active)
same,outcome,[13],inactive
same,AC50,[14],15.8 µM (active)
same,AC50,[15],11.3 µM (active)
same,outcome,[16],inactive
same,outcome,[17],inactive
same,outcome,[18],inactive
same,outcome,[19],inactive
same,outcome,[20],inactive
Nc1cccc2c(N)cccc12,outcome,[1],inactive
same,AC50,[2],29.1 µM (active)
same,outcome,[3],inactive
same,outcome,[4],inactive
same,outcome,[5],inactive
same,outcome,[6],inactive
same,outcome,[7],inactive
same,AC50,[8],5.91 µM (active)
same,AC50,[9],12.9 µM (active)
same,outcome,[10],inactive
same,outcome,[11],inactive
same,AC50,[12],16.3 µM (active)
same,outcome,[13],inactive
same,AC50,[14],6.83 µM (active)
same,outcome,[15],inactive
same,outcome,[16],inactive
same,outcome,[17],inactive
same,outcome,[18],inactive
same,outcome,[19],inactive
same,outcome,[20],inactive
